Reference: PubChem BioAssay AID1159580 (chemical genetic matrix, 2015)
Where “and” joins values, the source holds several entries; their conditions need not be identical. Equal values may be shown once. Hit rate of the full screen: of about 5,500 compounds, about 2,000 (36%) were called active. Another 18% or so got no clear call; they are omitted. Rule as the data show it: active = normalized growth mostly below about 0.91 (no sharp cut-off); inconclusive = no clear call, values can overlap the other calls; inactive = mostly above about 0.92. Some of the results follow.

Assay: chemical genetic growth profiling, strain panel (AID 1159580);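 also: tested at 20 µM; growth read once vehicle control cultures reached saturation at 30 °C; 1 = growth at the plate median or of vehicle wells; lower values mean less growth of the strain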
Settings: S. cerevisiae deletion strains, growth OD

Measured: normalized growth

NCC(O)(CS(=O)(=O)O)c1ccc(Cl)cc1 (configuration not stated)
inactive: locus YAL040C, strain CLN3, hits give low values 1.07 | locus YCL061C, strain MRC1 (second series), hits give low values 0.995 | locus YDR150W, strain NUM1, hits give low values 1.02 | locus YER002W, strain NOP16, hits give low values 1.02 | locus YGR078C, strain PAC10, hits give low values 0.99 | locus YMR263W, strain SAP30, hits give low values 1 | locus YNL153C, strain GIM3, hits give low values 1 | locus YNL175C, strain NOP13, hits give low values 0.979 | locus YNL197C, strain WHI3, hits give low values 0.98 | locus YNL224C, strain SQS1, hits give low values 1.01 | locus YOR083W, strain WHI5 (second series), hits give low values 1 | locus YPL241C, strain CIN2, hits give low values 1

COc1ccc([C@@H]2CC(=O)c3c(O)cc(O[C@@H]4O[C@H](CO[C@H]5O[C@@H](C)[C@H](O)[C@@H](O)[C@H]5O)[C@@H](O)[C@H](O)[C@H]4O)cc3O2)cc1O
inactive: locus YAL013W, strain DEP1, hits give low values 0.995 | locus YAL021C, strain ccr4, hits give low values 1.01 | locus YAL026C, strain drs2, hits give low values 0.98 | locus YAL030W, strain snc1, hits give low values 0.993 | locus YBL061C, strain skt5, hits give low values 0.969 | locus YBR009C, strain hhf1, hits give low values 0.937 | locus YBR021W, strain FUR4, hits give low values 0.988 | locus YBR023C, strain chs3, hits give low values 0.993 | locus YBR171W, strain sec66, hits give low values 0.976 | locus YBR229C, strain ROT2, hits give low values 0.993 | locus YBR231C, strain swc5, hits give low values 0.987 | locus YBR279W, strain paf1, hits give low values 0.986 | locus YCL011C, strain gbp2, hits give low values 0.975 | locus YCL016C, strain dcc1, hits give low values 0.995 | locus YCL029C, strain bik1, hits give low values 0.971 | locus YCL061C, strain MRC1, hits give low values 0.977 | locus YCL069W, strain vba3, hits give low values 0.988 | locus YCR088W, strain abp1, hits give low values 0.989 | locus YDL005C, strain med2, hits give low values 0.98 | locus YDL035C, strain GPR1, hits give low values 0.991 | locus YDL040C, strain nat1, hits give low values 0.993 | locus YDL074C, strain BRE1, hits give low values 0.984 | locus YDL101C, strain DUN1, hits give low values 0.994 | locus YDL185W, strain tfp1, hits give low values 0.98 | locus YDL192W, strain arf1, hits give low values 0.993 | locus YDR001C, strain nth1, hits give low values 0.99 | locus YDR069C, strain doa4, hits give low values 0.985 | locus YDR101C, strain arx1, hits give low values 0.968 | locus YDR137W, strain rgp1, hits give low values 1.04 | locus YDR159W, strain sac3, hits give low values 0.977 | locus YDR162C, strain NBP2, hits give low values 1.01 | locus YDR195W, strain ref2 0.932 | locus YDR297W, strain sur2, hits give low values 0.98 | locus YDR318W, strain mcm21, hits give low values 0.994 | locus YDR334W, strain swr1, hits give low values 0.998 | locus YDR335W, strain msn5, hits give low values 0.982 | locus YDR388W, hits give low values 0.977 | locus YDR392W, strain spt3, hits give low values 0.907 | locus YDR502C, strain sam2, hits give low values 0.981 | locus YEL003W, strain gim4, hits give low values 0.982 | locus YEL037C, strain rad23, hits give low values 0.991 | locus YEL061C, strain CIN8 (second series), hits give low values 0.981 | locus YEL061C, strain CIN8, hits give low values 1 | locus YER015W, strain faa2, hits give low values 0.979 | locus YER016W, strain bim1, hits give low values 0.995 | locus YER110C, hits give low values 0.973 | locus YER111C, strain swi4, hits give low values 0.97 | locus YER155C, strain BEM2 (second series), hits give low values 0.987 | locus YER155C, strain BEM2, hits give low values 0.988 | locus YER167W, strain BCK2, hits give low values 0.991 | locus YFR010W, strain ubp6, hits give low values 0.976 | locus YGL078C, strain dbp3, hits give low values 0.967 | locus YGL086W, strain mad1, hits give low values 0.979 | locus YGL167C, strain pmr1, hits give low values 0.965 | locus YGL173C, strain kem1, hits give low values 0.968 | locus YGL227W, strain vid30, hits give low values 0.973 | locus YGL240W, strain doc1, hits give low values 0.98 | locus YGL248W, strain PDE1, hits give low values 1 | locus YGL253W, strain hxk2, hits give low values 0.999 | locus YGR135W, strain pre9, hits give low values 0.998 | locus YGR229C, strain SMI1, hits give low values 1 | locus YGR252W, strain gcn5, hits give low values 1.06 | locus YHR013C, strain ard1, hits give low values 0.922 | locus YHR027C, strain rpn1, hits give low values 0.99 | locus YHR030C, strain SLT2, hits give low values 0.997 and 1.05 | locus YHR079C, strain IRE1 (second series), hits give low values 0.983 | locus YHR079C, strain IRE1, hits give low values 1.03 | locus YHR094C, strain hxt1, hits give low values 0.975 | locus YHR129C, strain ARP1, hits give low values 1 | locus YHR142W, strain chs7, hits give low values 1.01 | locus YHR200W, strain rpn10, hits give low values 1 | locus YIL066C, strain RNR3, hits give low values 1 | locus YIL073C, strain SPO22, hits give low values 1 | locus YIL125W, strain kgd1, hits give low values 0.978 | locus YIR030C, strain dcg1, hits give low values 0.976 | locus YJL092W, strain hpr5, hits give low values 0.986 | locus YJL095W, strain BCK1 (second series), hits give low values 0.993 | locus YJL095W, strain BCK1, hits give low values 1.05 and 1.02 | locus YJL115W, strain asf1, hits give low values 0.993 | locus YJL129C, strain trk1, hits give low values 1.01 | locus YJL134W, strain LCB3, hits give low values 0.994 | locus YJL154C, strain vps35, hits give low values 0.998 | locus YJL164C, strain tpk1, hits give low values 1.01 | locus YJL166W, strain qcr8, hits give low values 0.992 | locus YJL168C, strain set2, hits give low values 0.984 | locus YJL187C, strain SWE1 (second series), hits give low values 1.02 | locus YJL187C, strain SWE1, hits give low values 0.991 | locus YJR043C, strain POL32, hits give low values 1.01 | locus YJR066W, strain TOR1, hits give low values 0.987 | locus YJR075W, strain HOC1, hits give low values 1 | locus YKL009W, strain mrt4, hits give low values 1.01 | locus YKL068W, hits give low values 0.984 | locus YKL085W, strain MDH1 (second series), hits give low values 0.996 | locus YKL085W, strain MDH1, hits give low values 0.996 | locus YKL160W, strain elf1, hits give low values 1.02 | locus YKL190W, strain CNB1, hits give low values 1.01 | locus YKR001C, strain vps1, hits give low values 0.948 | locus YKR026C, strain gcn3, hits give low values 0.979 | locus YKR091W, strain srl3, hits give low values 0.981 | locus YLL001W, strain dnm1, hits give low values 1.01 | locus YLL026W, hits give low values 0.999 | locus YLL041C, strain sdh2, hits give low values 0.999 | locus YLR027C, strain aat2, hits give low values 0.998 | locus YLR039C, strain RIC1, hits give low values 1.04 | locus YLR058C, strain SHM2, hits give low values 1 | locus YLR102C, strain apc9, hits give low values 0.977 | locus YLR113W, strain HOG1, hits give low values 1.05 | locus YLR221C, strain rsa3, hits give low values 0.999 | locus YLR258W, strain gsy2, hits give low values 0.988 | locus YLR262C, strain YPT6 (second series), hits give low values 1 | locus YLR262C, strain YPT6, hits give low values 1.02 | locus YLR268W, strain sec22, hits give low values 0.959 | locus YLR320W, strain mms22, hits give low values 0.97 | locus YLR330W, strain CHS5, hits give low values 0.996 | locus YLR342W, strain FKS1 (second series), hits give low values 1.03 | locus YLR342W, strain FKS1, hits give low values 0.954 | locus YLR357W, strain rsc2, hits give low values 0.97 | locus YLR370C, strain arc18, hits give low values 0.991 | locus YLR371W, strain rom2, hits give low values 0.971 | locus YLR384C, strain iki3, hits give low values 0.976 | locus YLR418C, strain cdc73, hits give low values 1 | locus YML016C, strain PPZ1, hits give low values 0.995 | locus YML032C, strain rad52, hits give low values 1 | locus YML120C, strain ndi1, hits give low values 1.01 | locus YML124C, strain tub3, hits give low values 0.986 | locus YMR058W, strain fet3, hits give low values 0.985 | locus YMR078C, strain ctf18, hits give low values 0.969 | locus YMR125W, strain sto1, hits give low values 0.972 | locus YMR129W, hits give low values 0.989 | locus YMR205C, strain PFK2, hits give low values 0.936 | locus YMR223W, strain ubp8, hits give low values 0.992 | locus YMR231W, strain pep5, hits give low values 0.969 | locus YMR307W, strain GAS1, hits give low values 1.06 | locus YNL067W, strain RPL9B, hits give low values 1.01 | locus YNL071W, strain lat1, hits give low values 0.984 | locus YNL183C, strain NPR1, hits give low values 0.996 | locus YNL209W, strain ssb2, hits give low values 0.978 | locus YNL233W, strain BNI4, hits give low values 1 | locus YNL248C, strain rpa49, hits give low values 1.04 | locus YNL250W, strain rad50, hits give low values 0.978 | locus YNL271C, strain bni1, hits give low values 1 | locus YNL298W, strain CLA4, hits give low values 0.972 | locus YNL307C, strain MCK1, hits give low values 0.97 | locus YNL322C, strain KRE1 (second series), hits give low values 0.987 | locus YNL322C, strain KRE1, hits give low values 1 | locus YNR049C, strain mso1, hits give low values 0.993 | locus YNR052C, strain pop2, hits give low values 0.986 | locus YOL006C, strain TOP1, hits give low values 0.962 | locus YOL012C, strain htz1 1.06 | locus YOL147C, strain pex11, hits give low values 0.983 | locus YOR001W, strain rrp6, hits give low values 1.03 | locus YOR061W, strain CKA2, hits give low values 0.977 | locus YOR069W, strain VPS5, hits give low values 0.992 | locus YOR070C, strain gyp1, hits give low values 1.01 | locus YOR080W, strain dia2, hits give low values 0.974 | locus YOR083W, strain WHI5, hits give low values 1.02 | locus YOR106W, strain vam3, hits give low values 1.02 | locus YOR136W, strain idh2, hits give low values 0.981 | locus YOR144C, strain elg1, hits give low values 0.987 | locus YOR184W, strain ser1, hits give low values 0.994 | locus YOR231W, strain MKK1, hits give low values 1.06 | locus YOR265W, strain rbl2, hits give low values 1 | locus YOR270C, strain vph1, hits give low values 0.989 | locus YOR290C, strain snf2, hits give low values 0.922 | locus YOR316C, strain cot1, hits give low values 0.994 | locus YPL051W, strain arl3, hits give low values 1.03 | locus YPL078C, strain atp4, hits give low values 1.01 | locus YPL106C, strain sse1, hits give low values 0.976 | locus YPL240C, strain hsp82, hits give low values 0.966 | locus YPL256C, strain CLN2, hits give low values 1.04 | locus YPR119W, strain clb2, hits give low values 0.98 | locus YPR141C, strain kar3, hits give low values 0.98 | locus YPR163C, strain tif3, hits give low values 0.984 | locus YPR167C, strain met16, hits give low values 0.972 | strain wtn01, hits give low values 0.971
